Measured values published in PubChem BioAssay AID1159580 (chemical genetic matrix, 2015).
Several values for one entry are separate records, joined by “and”; a condition that tells them apart may be missing. Identical values can stand only once. In all, about 5,500 compounds went through this assay and about 2,000 (36%) were called active. Another 18% or so got no clear call; they are omitted. Rule as the data show it: active = normalized growth mostly below about 0.91 (no sharp cut-off); inconclusive = no clear call, values can overlap the other calls; inactive = mostly above about 0.92. The list shows a part of the results.

Assay: chemical genetic growth profiling, strain panel (AID 1159580);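 also: tested at 20 µM; growth read once vehicle control cultures reached saturation at 30 °C; 1 = growth at the plate median or of vehicle wells; lower values mean less growth of the strain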
Settings: S. cerevisiae deletion strains, growth OD

Measured: normalized growth

CC(=O)OC1CCC2C3CCc4cc(O)ccc4C3CCC12C (stereo not given)
inactive: locus YAL021C, strain ccr4, stronger effect = lower value 0.975 | locus YAL026C, strain drs2, stronger effect = lower value 0.96 | locus YAL030W, strain snc1, stronger effect = lower value 0.984 | locus YBR009C, strain hhf1, stronger effect = lower value 0.969 | locus YBR021W, strain FUR4, stronger effect = lower value 0.934 | locus YBR171W, strain sec66, stronger effect = lower value 0.996 | locus YBR229C, strain ROT2, stronger effect = lower value 1.01 | locus YBR231C, strain swc5, stronger effect = lower value 0.966 | locus YBR279W, strain paf1, stronger effect = lower value 0.979 | locus YCL011C, strain gbp2, stronger effect = lower value 0.929 | locus YCL016C, strain dcc1, stronger effect = lower value 0.954 | locus YCL029C, strain bik1, stronger effect = lower value 0.99 | locus YCL061C, strain MRC1, stronger effect = lower value 0.984 | locus YCL069W, strain vba3, stronger effect = lower value 1.02 | locus YCR088W, strain abp1, stronger effect = lower value 0.957 | locus YDL005C, strain med2, stronger effect = lower value 0.973 | locus YDL035C, strain GPR1, stronger effect = lower value 0.973 | locus YDL040C, strain nat1, stronger effect = lower value 1.01 | locus YDL074C, strain BRE1, stronger effect = lower value 0.827 | locus YDL101C, strain DUN1, stronger effect = lower value 0.98 | locus YDL134C, strain PPH21, stronger effect = lower value 0.973 | locus YDL185W, strain tfp1, stronger effect = lower value 1.02 | locus YDL192W, strain arf1, stronger effect = lower value 1.03 | locus YDR001C, strain nth1, stronger effect = lower value 0.999 | locus YDR069C, strain doa4, stronger effect = lower value 0.957 | locus YDR101C, strain arx1, stronger effect = lower value 1 | locus YDR150W, strain NUM1, stronger effect = lower value 1.01 | locus YDR162C, strain NBP2, stronger effect = lower value 1 | locus YDR297W, strain sur2, stronger effect = lower value 0.993 | locus YDR318W, strain mcm21, stronger effect = lower value 1 | locus YDR334W, strain swr1, stronger effect = lower value 1.01 | locus YDR335W, strain msn5, stronger effect = lower value 0.921 | locus YDR388W, stronger effect = lower value 0.997 | locus YDR502C, strain sam2, stronger effect = lower value 0.991 | locus YEL003W, strain gim4, stronger effect = lower value 0.993 | locus YEL037C, strain rad23, stronger effect = lower value 1 | locus YEL061C, strain CIN8 (second series), stronger effect = lower value 0.978 | locus YEL061C, strain CIN8, stronger effect = lower value 0.998 | locus YER015W, strain faa2, stronger effect = lower value 0.981 | locus YER110C, stronger effect = lower value 0.995 | locus YER111C, strain swi4, stronger effect = lower value 0.955 | locus YER155C, strain BEM2 (second series), stronger effect = lower value 0.934 | locus YER167W, strain BCK2, stronger effect = lower value 0.988 | locus YFR010W, strain ubp6, stronger effect = lower value 0.963 | locus YGL078C, strain dbp3, stronger effect = lower value 1.01 | locus YGL086W, strain mad1, stronger effect = lower value 0.979 | locus YGL167C, strain pmr1, stronger effect = lower value 0.999 | locus YGL173C, strain kem1, stronger effect = lower value 0.991 | locus YGL227W, strain vid30, stronger effect = lower value 1.01 | locus YGL240W, strain doc1, stronger effect = lower value 0.968 | locus YGL248W, strain PDE1, stronger effect = lower value 0.954 | locus YGL253W, strain hxk2, stronger effect = lower value 0.96 | locus YGR078C, strain PAC10, stronger effect = lower value 0.899 | locus YGR135W, strain pre9, stronger effect = lower value 1.03 | locus YGR229C, strain SMI1, stronger effect = lower value 0.849 | locus YGR252W, strain gcn5, stronger effect = lower value 0.986 | locus YHR013C, strain ard1, stronger effect = lower value 0.985 | locus YHR027C, strain rpn1, stronger effect = lower value 0.975 | locus YHR030C, strain SLT2, stronger effect = lower value 1.01 and 0.911 | locus YHR079C, strain IRE1 (second series), stronger effect = lower value 1 | locus YHR079C, strain IRE1, stronger effect = lower value 0.938 | locus YHR094C, strain hxt1, stronger effect = lower value 1.02 | locus YHR129C, strain ARP1, stronger effect = lower value 1 | locus YHR142W, strain chs7, stronger effect = lower value 0.903 | locus YHR200W, strain rpn10, stronger effect = lower value 1.02 | locus YIL066C, strain RNR3, stronger effect = lower value 0.962 | locus YIL073C, strain SPO22, stronger effect = lower value 0.957 | locus YIL125W, strain kgd1, stronger effect = lower value 1.01 | locus YIR030C, strain dcg1, stronger effect = lower value 1.02 | locus YJL092W, strain hpr5, stronger effect = lower value 0.986 | locus YJL095W, strain BCK1 (second series), stronger effect = lower value 1 | locus YJL095W, strain BCK1, stronger effect = lower value 0.892 and 0.899 | locus YJL115W, strain asf1, stronger effect = lower value 1.01 | locus YJL129C, strain trk1, stronger effect = lower value 0.92 | locus YJL134W, strain LCB3, stronger effect = lower value 1.01 | locus YJL154C, strain vps35, stronger effect = lower value 0.988 | locus YJL164C, strain tpk1, stronger effect = lower value 0.954 | locus YJL166W, strain qcr8, stronger effect = lower value 0.974 | locus YJL168C, strain set2, stronger effect = lower value 1.01 | locus YJL187C, strain SWE1 (second series), stronger effect = lower value 0.944 | locus YJR043C, strain POL32, stronger effect = lower value 0.938 | locus YJR066W, strain TOR1, stronger effect = lower value 0.905
active: locus YBL061C, strain skt5, stronger effect = lower value 0.893 | locus YBR023C, strain chs3, stronger effect = lower value 0.881 | locus YDR137W, strain rgp1, stronger effect = lower value 0.797 | locus YDR159W, strain sac3, stronger effect = lower value 0.842 | locus YDR195W, strain ref2 0.746 | locus YDR392W, strain spt3, stronger effect = lower value 0.608 | locus YER016W, strain bim1, stronger effect = lower value 0.918 | locus YER155C, strain BEM2, stronger effect = lower value 0.913
